Each compound was assayed on XIP peptide (Xip251-270) (assay: small-molecule binders of XIP peptide, primary screen, biochemical, small-molecule microarray, fluorescence 635/667 nm, 0.5 µg/mL protein (AID 1183)). Conditions: small-molecule microarray binding, fluorescence 635 nm; higher = more signal.
`O=C1[C@H]2[C@H]3[C@H](O)[C@H](O)CC(=NOCc4ccccc4)[C@H]3CC[C@H]2C(=O)N1C1CCCCC1` gave a composite z-score of 0.714. `C[C@@H](c1ccccc1)N1C(=O)[C@H]2[C@H]3[C@H](O)[C@H](O)CC(=NNC(=O)OCc4ccccc4)[C@@H]3CC[C@H]2C1=O` was tested, and the composite z-score was 0.209. With `C[C@H]1CC[C@@H](C(=O)O)N[C@@H]1c1ccc(C#Cc2ccccc2)cc1` the composite z-score was 0.601. `C[C@H]1CC[C@H]2C(=O)N[C@H](Cc3ccccc3)C(=O)N2[C@@H]1c1ccccc1` gave a composite z-score of 0.647. With `O=C(NN=C1C[C@@H](O)[C@@H](O)[C@@H]2[C@@H]3C(=O)N(Cc4ccc5c(c4)OCO5)C(=O)[C@@H]3CC[C@@H]12)OCc1ccccc1` the composite z-score was 0.0195. `CCc1cc2c(nc1CC)CCN(CCC(C)=NOCC[C@@H]1C=C[C@H](OC(C)=O)[C@@H](COC(C)=O)O1)C2` was tested, and the composite z-score was 0.45. Compound `CCN1C(C)=C(C(=O)OC)[C@@H](c2ccccc2)N2C(=O)[C@](O)(C(=O)OC)CC(C(C)=O)=C12` has a composite z-score of -0.218. In the case of `CCN1C(=O)[C@H]2[C@H]3[C@H](O)[C@H](O)CC(=NOC[C@@H](O)[C@H]4O[C@@H]5OC(C)(C)O[C@@H]5[C@H]4O)[C@@H]3CC[C@H]2C1=O`, the composite z-score is reported as 0.33. With `CCOC(=O)[C@H](Cc1ccccc1)NC(=O)CCC1CC(OC(=O)NCc2ccc3c(c2)OCO3)CC2(CCCC(COC(=O)NCCOC)O2)O1` (stereo partly specified) the composite z-score was 0.515. `CC(CCN1CCCCc2nc(C)c(C)cc21)=NO[C@@H](C)c1cc(-c2c(C)cc(C)cc2C)no1` showed a composite z-score of 0.0399. Work on `CCCC[C@H]1CN2[C@@H](CC[C@@H](C)[C@@H]2c2ccc(Br)cc2)C(=O)O1` yielded a composite z-score of 0.476.

From PubChem BioAssay
